Experimental findings from PubChem BioAssay AID1578 (Sanford-Burnham Center for Chemical Genomics, 2009) are described below.

Broadly, the inhibition is the change of the read-out against control, counted positive when it falls.

Structures are written as SMILES. Where “and” joins values, the source holds several entries; their conditions need not be identical. Equal entries are not always repeated. Hit rate of the full screen: of about 290,000 compounds, about 3,000 (1%) were called active. Cut-off read from the data, not from the text of the source: active = inhibition mostly above about 36% (no sharp cut-off); inactive = mostly below about 34%. For the sample, actives were picked, then their nearest neighbours and some compounds at random.

The nature of this test: inhibition of NOD1-driven NF-kB reporter – cell-based, luminescence, uHTS, primary screen (AID 1578).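 Note: HEK-293T reporter cells stimulated with the NOD1 agonist gamma-tri-DAP.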 The following applies: NOD1-driven NF-kB luciferase reporter cells, at 4 µM, hits give high values. (A reporter such as luciferase makes a cellular process visible.)
As to `Cc1cc(C(=O)COC(=O)c2ccc3c(c2)OCO3)c(C)n1Cc1cccs1`, the inhibition is -27.2% (inactive).
The result for `Cc1ccccc1C(=O)c1c[nH]c(C(=O)NCc2cccs2)c1` reads 2.5% (inactive).
As to `O=C(NC1=NCCS1)c1cc(-c2cccc(Br)c2)nc2ccccc12`, the inhibition is -10.6% (inactive).
`O=C(O)c1ccccc1C(=O)Nc1cccc([N+](=O)[O-])c1`: the inhibition was -0.9% (inactive).
Then `CSCC[C@H](N)C(=O)NCC1CCC(C(=O)Nc2ccc3c(c2)OCO3)CC1` (some centres not stated), with -1.6% (inactive); and `CC(C)CNC(=O)COC(=O)c1cc(Cl)cc(Cl)c1N`, with -25.7% (inactive).
Then `Cc1ccc(NCC(=O)N/N=C/c2cc3ccccc3nc2Cl)cc1`, with -21.8% (inactive); and `Cc1cc(C(=O)COC(=O)CN(C)S(=O)(=O)c2ccc(Cl)cc2)c(C)n1CC1CCCO1` (configuration not stated), with -12.3% (inactive).
Consider `O=C1/C(=C\c2ccccc2)CCc2c1[nH]c1ccccc21`, for which the inhibition was -31.1% (inactive).
On to `CCn1c(SCC(=O)Nc2nc(-c3ccc(C)cc3)cs2)nnc1-c1ccccc1`, for which the inhibition is 31% (inactive).
Regarding `CCOc1ccccc1C(=O)N/N=C/c1ccoc1`, the inhibition was -17.7% (inactive).
As for `OC(CC#CCN1CCCCC1)(c1ccccc1)c1ccccc1`, the inhibition was -4.1% (inactive).
On to `CCc1ccc(NC(=O)CSc2nnnn2-c2cccnc2)cc1`, for which the inhibition was -28.4% (inactive).
With `O=C(NCCCNC(=O)C(F)(F)C(F)F)C(F)(F)C(F)F`, the inhibition was -3.6% (inactive).
For the compound `Nc1c(Cl)ncnc1N/N=C/c1ccc(O)cc1`, the inhibition was -9% (inactive).
Take `CC(=O)NC1CC2CCC(C1)N2Cc1ccc(C)cc1` (configuration not stated): the inhibition was -106% (inactive).
As to `CCOc1ccc(NC(=O)c2cccnc2Cl)c([N+](=O)[O-])c1`, the inhibition was -27.8% (inactive).
`COc1cccc(C2Nc3ccccc3NC3=C2C(=O)CC(C)(C)C3)c1OC` (configuration not stated): the inhibition is -8.8% (inactive).
Then `N=c1oc2ccc(Cl)cc2cc1C(=O)Nc1ccc(F)cc1`, with -7.8% (inactive).
The result for `CC1=CC(C)(C)N2C(=O)C3(C(C#N)=C(N)OC4=C3C(=O)CC(C)(C)C4)c3cc(C)cc1c32` (configuration not stated) reads 13.2% (inactive); that for `COC(=O)C1(C)NC(c2ccccc2C)C2C(=O)N(c3ccc(F)cc3)C(=O)C21` (configuration not stated), -24.2% (inactive).
As to `COc1cc(NC(=O)CNc2cccc(S(=O)(=O)N3CCCC3)c2)cc(OC)c1`, the inhibition is -2.7% (inactive).
Turning to `COc1ccc(CN2CCC(n3nccc3NC(=O)c3ccc4c(c3)OCO4)CC2)cc1C`, the inhibition is -12.5% (inactive).
Take `Cc1ccc2[nH]c3c(N4CCN(Cc5ccc6c(c5)OCO6)CC4)ncnc3c2c1`: the inhibition is 73.7% (inactive).
Then `CCOC(=O)N1CCC(NC(=O)c2ccc3c(c2)N=C(CC)c2ccccc2S3)CC1`, with 20.2% (inactive).
The result for `CCOC(=O)c1c(/N=C/c2cc([N+](=O)[O-])ccc2O)sc(C)c1C` reads -20.3% (inactive).
For `O=C(CCn1nnc2ccccc21)N1CCN(c2ccccc2)CC1`, the inhibition is 7.2% (inactive).
`COc1ccc(N2CC(C(=O)Nc3nnc(SCc4cccnc4)s3)CC2=O)cc1` (configuration not stated): the inhibition is -15.4% (inactive).
On to `COCCNC(=S)NNC(=O)CSCc1ccc(Cl)cc1Cl`, for which the inhibition was -40.2% (inactive).
`CCc1noc(C)c1C(=O)Nc1ccccc1C(C)(C)C`: the inhibition is 38.7% (inactive).
Then `Cc1ccc(C(=O)Nc2ccc(Br)c(C(F)(F)F)c2)cc1`, with -51.3% (inactive); and `Cc1cc(C)c(NC(=O)C(C)N2CCCCCC2)c(C)c1` (configuration not stated), with 39.1% (inactive).
The result for `COCCn1c(C)cc(C(=O)COC(=O)c2ccccc2Br)c1C` reads 67.9% (active); that for `N/C(=N\OC(=O)c1ccccc1Cl)c1ccccn1`, 54.7% (active).
In the case of `O=c1cc(COc2ccc(Cl)c(Cl)c2)nc2sccn12`, the inhibition is -5.4% (inactive).
The result for `CCOC(=O)CNC(=O)CSc1nnc(NC(=O)c2ccc3c(c2)OCO3)s1` reads -31.4% (inactive).
`COC(=O)c1nn(-c2ccc3c(c2)OCO3)cc1O`: the inhibition is -11.8% (inactive).
For the compound `CN1C(=O)S/C(=C/c2cccnc2)C1=O`, the inhibition was -3.3% (inactive).
Take `COc1ccccc1N1CCN(C(=O)c2sc3nc(C)nc(N4CCN(c5ccccn5)CC4)c3c2C)CC1`: the inhibition was 33.2% (inactive).
Turning to `CC(=O)Nc1cccc(C(=O)/C=C/c2ccc(C)cc2)c1`, the inhibition was 34.7% (inactive).
In the case of `O=C(c1cccs1)N1CCC(C(=O)N2CCN(Cc3ccc4c(c3)OCO4)CC2)CC1`, the inhibition was -24.9% (inactive).
Regarding `CCC(=O)c1c[nH]c(C(=O)N2CCOCC2)c1`, the inhibition was -10.3% (inactive).
`Cc1nn(-c2ccccc2)c(C)c1NC(=O)COc1ccc(C#N)cc1`: the inhibition was -20.8% (inactive).
Take `O=C(O)c1cccc(-c2nc3ccccc3[nH]2)c1`: the inhibition is 61.9% (active).
In the case of `N#Cc1c(NC(=O)c2ccccc2Cl)n(Cc2ccccc2)c2nc3ccccc3nc12`, the inhibition was 83.5% (active).
Consider `Cn1ccs/c1=N\C(=O)Nc1ccccc1`, for which the inhibition was -7.2% (inactive).
Turning to `O=C(O)C1Nc2c(cccc2C(F)(F)F)C2C=CCC12` (configuration not stated), the inhibition was -8.8% (inactive).
In the case of `CCCCc1nc(NCCO)c(C#N)c2c1CCCC2`, the inhibition is -8.5% (inactive).
In the case of `C=CC(=O)NC(C)(C)Cc1ccccc1`, the inhibition is 1.5% (inactive).
With `CCc1ccc(CNC(=O)CCS(=O)(=O)Cc2ccccc2F)cc1`, the inhibition is 3.9% (inactive).
Take `CC(C)NC(=O)CN(Cc1ccc2c(c1)OCO2)C(=O)CCC(=O)Nc1ccccn1`: the inhibition is -22.2% (inactive).
In the case of `Cn1cc(Br)c(C(=O)N/N=C/c2cccc(OC3CSC3)c2)n1`, the inhibition is 0.1% (inactive).
Turning to `O=C(Nc1ccc(O)cc1)/C(=C\C=C\c1ccccc1)NC(=O)c1ccccc1`, the inhibition is -13.3% (inactive).
The result for `O=[N+]([O-])c1cc([N+](=O)[O-])c(Oc2ccc(Cl)c3cccnc23)cc1NN1CCCCC1` reads 44.7% (active); that for `Fc1ccccc1NC(=S)NCCc1ccc(Cl)cc1`, -79.8% (inactive); that for `Cc1ccc(C(C)C)c(OCC(=O)Nc2cccc(S(=O)(=O)NC3=NCCCCC3)c2)c1`, 53.3% (active).
The result for `N#C/C(=C(/O)c1ccco1)c1nc2ccccc2s1` reads -3.1% (inactive) and -9.8% (inactive).
As to `CCOc1ccc2c(c1)C(C)=CC(C)(C)N2S(=O)(=O)c1ccc(C)cc1`, the inhibition was -31.4% (inactive).
With `COc1ccc(C(C(=O)NCC2CCCO2)N(C(=O)CNC(=O)c2cccs2)c2ccc(C)cc2)cc1OC` (configuration not stated), the inhibition is 4.3% (inactive).
The result for `CCN1CCN(Cc2ccc(NC(=O)c3ccc(C)c(NC(=O)c4cccc(-c5cn[nH]c(=O)c5)c4)c3)cc2C(F)(F)F)CC1` reads 72% (active); that for `CC(=O)c1cccc(OCC(O)CNCC2COc3ccccc3O2)c1` (configuration not stated), 37.9% (active); that for `O=S1(=O)CCC(S(=O)(=O)N2CCCCCC2)C1` (configuration not stated), 98.1% (active).
On to `CCN(CC)CCNCC1C(=O)O[C@@H]2C[C@@]3(C)CCC[C@H](C)C3=C[C@H]12` (some centres not stated), for which the inhibition is -10.7% (inactive).
As for `O=C(O)c1ccc(-c2ccc(Cl)cc2Cl)o1`, the inhibition was -54% (inactive).
For the compound `COc1ccc(NC(=O)c2ccccc2NC(=O)NC2CCCCC2)cc1`, the inhibition is -14.5% (inactive).
As to `Cc1cc(=O)[nH]c(SCC(=O)Nc2ccc(F)cc2)c1C#N`, the inhibition is -21.3% (inactive).
`Cc1c(C#N)c(NC(=O)C(C)C)n(Cc2ccccc2)c1C`: the inhibition was -2.8% (inactive).
With `C/C(=N\N=C(/N)SC1CC(=O)N(c2ccc(Br)cc2)C1=O)c1cccs1` (configuration not stated), the inhibition is 87.7% (active).
As to `N=c1c2c(n(Cc3ccc(Br)cc3)c3c1CCC3)CCCC2`, the inhibition was 39% (inactive).
For the compound `CCN(CC)CCNc1cc(C)nc2c1C(=O)C(=O)C=C2N1CCCCC1`, the inhibition is 101% (active).
The result for `CC1C/C(=N\NC(N)=S)c2cc(Cl)ccc2S1` (configuration not stated) reads 3.3% (inactive); that for `COc1ccc(C(O)(C(C)C)C(CN2CCOCC2)c2ccccc2)cc1` (configuration not stated), 5.4% (inactive); that for `O=C(NNC(=S)Nc1ccc(Cl)cc1)c1ccccc1OC(F)F`, -11.7% (inactive).
For the compound `Cn1nc([N+](=O)[O-])c(C(C#N)c2ccccn2)c(Cl)c1=O` (configuration not stated), the inhibition is -21.4% (inactive).
`O=[N+]([O-])C(=c1ccc2c(c1)N1C3=C(CCCC3)CC3CCCCC31N=2)[N+](=O)[O-]` (configuration not stated): the inhibition is 0.7% (inactive).
On to `CCc1ccccc1NC(=S)NCCSc1ccc(Cl)cc1`, for which the inhibition is -3.7% (inactive).
Consider `CC12C(=O)N(c3ccccn3)C(=O)C1C1C=CC2C1` (configuration not stated), for which the inhibition was 15.9% (inactive).
Then `N#CC1=C(SCC(=O)NC2CC2)NC(=O)C(C#N)C12CCCCC2` (configuration not stated), with 15.7% (inactive); and `N#C/C(=C/c1cccc([N+](=O)[O-])c1)c1nnc2n1CCCCC2`, with -32.4% (inactive).
As to `Cc1cc(NC(=O)c2ccccc2F)n(-c2nc3ccccc3[nH]2)n1`, the inhibition was -8.4% (inactive).
For `O=C(NCc1ccc2c(c1)OCO2)Nc1ccc([N+](=O)[O-])cc1`, the inhibition is -44.5% (inactive).
For `CC1=NN(c2nc(-c3ccccc3)cs2)C(=O)C1`, the inhibition is 3.7% (inactive).
For `Cc1cc(C)nc(Nc2cccc(Cl)c2)n1`, the inhibition is -14.1% (inactive).
Regarding `O=C(O)c1cccc(COc2ccc3c(c2)CCC3)c1`, the inhibition is 92.4% (active).
Consider `COc1ccc(-c2nsc3c(N4CCCCC4)ncnc23)cc1`, for which the inhibition was 46.2% (inactive).
Turning to `O=C(CCCN1C(=O)/C(=C/c2ccccc2Cl)SC1=S)N1CCCC1`, the inhibition is 18.8% (inactive).
For the compound `CCC(C)NC(=O)c1cc(Cl)c(NC(=O)C2=C(C)OCCS2)cc1OC` (configuration not stated), the inhibition is -9.8% (inactive).
`O=C(Nc1ccc(S(=O)(=O)Nc2nccs2)cc1)c1ccc(F)cc1`: the inhibition is -13.9% (inactive).
With `CC1CCC(C(=O)NC(C(=O)N2CCN(c3ccccn3)CC2)C(C)C)CC1` (configuration not stated), the inhibition is 68% (active).
Take `COc1ccc(CN2CCN(c3cccc(C)c3C)CC2)cc1OC`: the inhibition was 21.4% (inactive).
Take `N#CC1(c2ccccc2)CCCN1C(=O)c1ccc(Br)cc1` (configuration not stated): the inhibition is -11.6% (inactive).
`Nc1c2c(nc3ccccc13)CCCC2`: the inhibition was -26.6% (inactive).
